In PubChem BioAssay (NCATS):
Records with an inconclusive call do not appear. The source made the active and inactive calls. Calls come from the whole dose curve; as a rule, active = well fitted curve in the direction sought with a large enough effect; inconclusive = small, poorly fitted or top-dose-only effect, or another doubt; inactive = no such curve, though single readings can be large; an effect the other way counts as inactive or inconclusive.

target: Rap guanine nucleotide exchange factor 4 (Homo sapiens) (UniProt Q8WZA2); test: Confirmatory qHTS for agonist of cAMP-regulated guanine nucleotide exchange factor 4 (EPAC2) (AID 1645884); details: EPAC2 GEF activity, Rap1B-BODIPY-GDP fluorescence; series mostly up to 154 µM; activation: at the top concentration;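 note: nucleotide exchange releases bodipy-GDP from Rap1 and this lowers its fluorescence; % is set by controls: 0 for no effect and ±100 for the full control effect; nearly all actives have a fitted effect of over 65% in size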
Sequence (Q8WZA2 whole entry, looked up): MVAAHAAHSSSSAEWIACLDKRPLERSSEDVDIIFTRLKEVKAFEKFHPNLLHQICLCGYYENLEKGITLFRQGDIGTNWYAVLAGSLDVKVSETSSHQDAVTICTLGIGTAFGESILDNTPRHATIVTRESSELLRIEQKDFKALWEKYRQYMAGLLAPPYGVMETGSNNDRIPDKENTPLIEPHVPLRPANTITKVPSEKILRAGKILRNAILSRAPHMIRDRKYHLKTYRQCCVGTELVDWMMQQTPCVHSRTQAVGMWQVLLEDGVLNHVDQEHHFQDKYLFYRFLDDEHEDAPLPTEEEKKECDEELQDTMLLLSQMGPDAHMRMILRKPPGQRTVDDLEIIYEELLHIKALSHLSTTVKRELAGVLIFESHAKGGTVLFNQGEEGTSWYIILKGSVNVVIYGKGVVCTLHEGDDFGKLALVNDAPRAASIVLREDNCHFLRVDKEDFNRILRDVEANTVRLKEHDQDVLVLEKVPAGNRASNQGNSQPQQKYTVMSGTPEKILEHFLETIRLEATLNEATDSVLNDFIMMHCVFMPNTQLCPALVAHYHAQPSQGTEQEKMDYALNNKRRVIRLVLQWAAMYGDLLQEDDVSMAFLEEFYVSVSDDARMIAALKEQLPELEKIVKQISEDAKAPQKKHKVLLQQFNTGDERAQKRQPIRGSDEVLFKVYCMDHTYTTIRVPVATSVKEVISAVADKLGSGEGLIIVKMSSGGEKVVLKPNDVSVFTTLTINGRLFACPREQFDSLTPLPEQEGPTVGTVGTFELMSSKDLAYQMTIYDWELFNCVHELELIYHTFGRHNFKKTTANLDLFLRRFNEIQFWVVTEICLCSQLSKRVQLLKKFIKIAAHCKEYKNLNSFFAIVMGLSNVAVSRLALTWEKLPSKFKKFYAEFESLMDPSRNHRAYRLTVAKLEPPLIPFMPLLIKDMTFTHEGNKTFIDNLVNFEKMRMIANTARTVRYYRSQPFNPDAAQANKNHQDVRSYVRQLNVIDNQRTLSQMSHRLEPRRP

SMILES | activation
CC(C)=CCc1c(O)cc2oc3c(CC=C(C)C)c(O)c(O)c(CC=C(C)C)c3c(=O)c2c1O | -42.4% (inactive)
COc1ccc(C(C#N)N2CCC(c3ccccc3)=N2)cc1OC (stereo not given) | 10% (inactive)
O=C(CS(=O)(=O)c1ccccc1)c1cc2ccccc2oc1=O | 8.75% [at 17.1 µM, percent relative to cAMP agonist control] (inactive)
Cn1c2c(c3ccccc31)CCN1CCC[C@]21c1ccccc1 | 0% (inactive)
CCCCN(C(=O)c1ccc2c(c1)OCO2)c1ccccc1 | 0% (inactive)
COc1cc(/C=C2\COC/C(=C\c3ccc(O)c(OC)c3)C2=O)ccc1O | 1.06% (inactive)
Cc1nc2ccccc2c(=O)n1N(c1ccccc1)c1ccccc1 | -5.22% [at 17.1 µM, percent relative to cAMP agonist control] (inactive)
Cc1cc(C)c2nc(N3C(=O)C(O)=C(C(=O)c4ccco4)C3c3ccc(O)cc3)sc2c1 (stereo not given) | -26.9% (inactive)
CC(C)C(NC(=O)c1ccccc1)C(=O)OCn1nnc2ccccc2c1=O (stereo not given) | 11.1% [at 83.8 µM, percent relative to cAMP agonist control] (inactive)
O=c1[nH]nc(CNc2ccc(O)cc2)c2ccccc12 | 9.82% (inactive)
CCCCOc1ccc(NS(=O)(=O)c2ccc(-n3cnnn3)cc2)cc1 | -1.21% (inactive)
Cc1ccc(CC#N)c(-c2c(CC#N)ccc(C)c2C)c1C | 0% (inactive)
COc1ccc(-c2csc(NC(=O)c3ccccc3NS(=O)(=O)c3ccc(F)c(F)c3)n2)cc1 | -1.62% [at 17.1 µM, percent relative to cAMP agonist control] (inactive)
Cc1ccc([N+](=O)[O-])cc1NC(=O)c1ccc(-c2ccccc2)cc1 | -5.62% (inactive)
COc1cc(/C=C2\C(=N)N3N=C(S(C)(=O)=O)SC3=NC2=O)cc(OC)c1OCCOc1ccccc1C | -22.4% (inactive)
O=C(Nc1cccc(Cl)c1N1CCOCC1)c1cccs1 | 5.45% (inactive)
Cn1c(N)c(C(=O)COC(=O)C2(c3ccc(Cl)cc3)CCCC2)c(=O)n(C)c1=O | -4.66% (inactive)
COc1cc(/C=C2\C(=N)N3N=C(S(C)(=O)=O)SC3=NC2=O)ccc1OS(=O)(=O)c1ccc(C)cc1 | 3.42% (inactive)
O=C(Cc1ccc(F)cc1)Nc1ccccc1Sc1ccccc1 | 8.34% (inactive)
N#Cc1c(C(F)(F)F)cc(-c2ccccc2)nc1SCc1nc(N)nc(N2CCOCC2)n1 | 14.1% (inactive)

SMILES | activation
COC(=O)c1c(-c2ccc(OC)cc2)sc2ccc(OC)cc12 | 8.74% (inactive)
Cc1cccc(C(=O)Oc2ccc(/C=N/NC(=O)c3cc(O)cc(O)c3)cc2)c1 | 7.28% (inactive)
Cc1oc2c(c1C(=O)c1ccccc1)C(=O)C(=O)c1ccccc1-2 | 12.3% (inactive)
CN1OC[C@@H]2CN(Cc3ccc(Cl)cc3)[C@H](c3ccc(-n4ccnc4)cc3)C[C@@H]21 | 4.62% [at 17.1 µM, percent relative to cAMP agonist control] (inactive)
Cc1nc(-c2ccc(C(=O)Nc3cccc(Br)c3)cc2)cs1 | 1.65% (inactive)
CCCc1nc2c3ccccc3ccn2c1CC(C)(C)C | 10.1% (inactive)
COc1ccc(NC(=O)c2cc(-c3ccco3)nc3ccccc23)cc1S(=O)(=O)N1CCOCC1 | -4.79% (inactive)
CCCCn1nnnc1C(c1ccccc1)N1CCN(c2ccc(F)cc2)CC1 (stereo not given) | -2.19% (inactive)
CCSc1nc(-c2ccccc2)nc2c1CCCC2 | 0.324% (inactive)
CCOC(=O)c1ccccc1NC(=O)COC(=O)C(Cc1c[nH]c2ccccc12)NC(C)=O (stereo not given) | -0.0096% (inactive)
O=[N+]([O-])c1ccccc1O[C@@H]1O[C@H](CO)[C@H](O)[C@H](O)[C@H]1O | -3.49% (inactive)
COc1ccc(/C=C2\N=C(SC)N(c3ccccc3OC)C2=O)cc1 | 7.24% [at 17.1 µM, percent relative to cAMP agonist control] (inactive)
COc1cc(/C=C2\C(=O)N(c3cccc(C(=O)O)c3)N=C2C)ccc1OCc1ccccc1 | -10.4% (inactive)
CCCCCCc1cc2cc(-c3nnc(-c4ccc(C)cc4)o3)c(=O)oc2cc1O | 20.4% [at 83.8 µM, percent relative to cAMP agonist control] (inactive)
COc1ccccc1N(CC(=O)Nc1ccc(Br)cc1F)S(=O)(=O)c1cccs1 | 4.9% (inactive)
COc1ccc(C(=O)N/N=C/c2ccc3cccc(OCc4ccccc4)c3n2)cc1 | -0.879% (inactive)
CC(C)NC(=O)c1sc(=S)n2c1[nH]c(=O)c1ccc(C(=O)NCCc3ccc(Cl)cc3)cc12 | 4.17% [at 17.1 µM, percent relative to cAMP agonist control] (inactive)
COCCN(C(=O)c1cc2c(s1)CCCCC2)c1c(N)n(Cc2ccccc2)c(=O)[nH]c1=O | 4.34% (inactive)
CCOc1ccc(-n2c(SCC(=O)Nc3ccc(F)cc3)nc3c([nH]c4ccccc43)c2=O)cc1 | -2.46% [at 83.8 µM, percent relative to cAMP agonist control] (inactive)
CCN(CC1COc2ccccc2O1)C(=O)CN1C(=O)NC(C)(c2ccc(C)cc2)C1=O (stereo not given) | -9.24% (inactive)

target: Rap guanine nucleotide exchange factor 3 (Homo sapiens) (UniProt O95398); test: Counterscreen qHTS for antagonist of cAMP-regulated guanine nucleotide exchange factor 3 (EPAC1) (AID 1645888); details: Rap1B-BODIPY-GDP nucleotide exchange, fluorescence; series mostly up to 154 µM; activity change, negative = inhibition: at the top concentration;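 note: fluorescence loss as bound BODIPY-GDP is released from Rap1B; % of control where 0% means no effect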
Sequence (O95398 whole entry, looked up): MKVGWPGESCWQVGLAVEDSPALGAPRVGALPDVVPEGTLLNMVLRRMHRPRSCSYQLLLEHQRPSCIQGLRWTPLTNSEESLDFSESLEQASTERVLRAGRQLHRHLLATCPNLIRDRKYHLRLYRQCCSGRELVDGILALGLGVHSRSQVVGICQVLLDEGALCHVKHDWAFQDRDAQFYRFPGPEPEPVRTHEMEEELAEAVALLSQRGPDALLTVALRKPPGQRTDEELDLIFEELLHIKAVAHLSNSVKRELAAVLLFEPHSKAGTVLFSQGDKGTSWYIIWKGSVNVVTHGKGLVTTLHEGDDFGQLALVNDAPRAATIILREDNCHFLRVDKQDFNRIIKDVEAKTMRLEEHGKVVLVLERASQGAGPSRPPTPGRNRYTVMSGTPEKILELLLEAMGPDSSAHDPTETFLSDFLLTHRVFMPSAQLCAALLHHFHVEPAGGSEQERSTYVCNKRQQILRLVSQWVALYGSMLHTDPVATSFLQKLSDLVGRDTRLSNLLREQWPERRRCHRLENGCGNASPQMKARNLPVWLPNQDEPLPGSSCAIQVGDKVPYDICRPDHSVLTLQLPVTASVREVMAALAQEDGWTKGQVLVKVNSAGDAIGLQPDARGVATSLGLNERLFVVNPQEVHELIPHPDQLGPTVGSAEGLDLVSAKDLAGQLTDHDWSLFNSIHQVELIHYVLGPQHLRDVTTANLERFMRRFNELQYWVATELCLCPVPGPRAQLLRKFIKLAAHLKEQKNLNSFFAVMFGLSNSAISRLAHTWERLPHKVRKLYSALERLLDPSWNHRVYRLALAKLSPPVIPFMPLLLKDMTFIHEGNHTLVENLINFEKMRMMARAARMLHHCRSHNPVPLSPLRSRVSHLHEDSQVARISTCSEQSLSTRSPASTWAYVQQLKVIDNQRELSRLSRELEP
In short: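 Rap1B–BODIPY-GDP (250 nM) with 50 uM GDP; compounds pin-transferred to 9.74 nM–152 uM final (activator) or from 7.32 nM upwards (inhibitor). Fluorescence Ex/Em 480/540 nm read at 5 and 30 min, then after adding cAMP or buffer, at room temperature.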

SMILES | activity change, negative = inhibition
CC(C)=CCc1c(O)cc2oc3c(CC=C(C)C)c(O)c(O)c(CC=C(C)C)c3c(=O)c2c1O | -22.3% (inactive)
COc1ccc(C(C#N)N2CCC(c3ccccc3)=N2)cc1OC (stereo not given) | 25.6% (inactive)
O=C(CS(=O)(=O)c1ccccc1)c1cc2ccccc2oc1=O | -20.4% [at 30.8 µM] (inactive)
Cn1c2c(c3ccccc31)CCN1CCC[C@]21c1ccccc1 | -17.6% (inactive)
CCCCN(C(=O)c1ccc2c(c1)OCO2)c1ccccc1 | 24.5% (inactive)
COc1cc(/C=C2\COC/C(=C\c3ccc(O)c(OC)c3)C2=O)ccc1O | 0.582% (inactive)
Cc1nc2ccccc2c(=O)n1N(c1ccccc1)c1ccccc1 | 9.75% [at 30.8 µM] (inactive)
Cc1cc(C)c2nc(N3C(=O)C(O)=C(C(=O)c4ccco4)C3c3ccc(O)cc3)sc2c1 (stereo not given) | 12.7% (inactive)
CC(C)C(NC(=O)c1ccccc1)C(=O)OCn1nnc2ccccc2c1=O (stereo not given) | 17.2% (inactive)
O=c1[nH]nc(CNc2ccc(O)cc2)c2ccccc12 | 8.39% (inactive)
CCCCOc1ccc(NS(=O)(=O)c2ccc(-n3cnnn3)cc2)cc1 | 41% (inactive)
Cc1ccc(CC#N)c(-c2c(CC#N)ccc(C)c2C)c1C | 0.619% (inactive)
COc1ccc(-c2csc(NC(=O)c3ccccc3NS(=O)(=O)c3ccc(F)c(F)c3)n2)cc1 | -3.56% [at 30.8 µM] (inactive)
Cc1ccc([N+](=O)[O-])cc1NC(=O)c1ccc(-c2ccccc2)cc1 | 11.4% (inactive)
COc1cc(/C=C2\C(=N)N3N=C(S(C)(=O)=O)SC3=NC2=O)cc(OC)c1OCCOc1ccccc1C | -19.2% (inactive)
O=C(Nc1cccc(Cl)c1N1CCOCC1)c1cccs1 | 11.7% (inactive)
Cn1c(N)c(C(=O)COC(=O)C2(c3ccc(Cl)cc3)CCCC2)c(=O)n(C)c1=O | 33.8% (inactive)
COc1cc(/C=C2\C(=N)N3N=C(S(C)(=O)=O)SC3=NC2=O)ccc1OS(=O)(=O)c1ccc(C)cc1 | 9.89% (inactive)
O=C(Cc1ccc(F)cc1)Nc1ccccc1Sc1ccccc1 | -8.57% (inactive)
N#Cc1c(C(F)(F)F)cc(-c2ccccc2)nc1SCc1nc(N)nc(N2CCOCC2)n1 | 39.1% (inactive)

SMILES | activity change, negative = inhibition
COC(=O)c1c(-c2ccc(OC)cc2)sc2ccc(OC)cc12 | 12.4% (inactive)
Cc1cccc(C(=O)Oc2ccc(/C=N/NC(=O)c3cc(O)cc(O)c3)cc2)c1 | -10.5% (inactive)
Cc1oc2c(c1C(=O)c1ccccc1)C(=O)C(=O)c1ccccc1-2 | -25.5% (inactive)
CN1OC[C@@H]2CN(Cc3ccc(Cl)cc3)[C@H](c3ccc(-n4ccnc4)cc3)C[C@@H]21 | 1.17% [at 30.8 µM] (inactive)
Cc1nc(-c2ccc(C(=O)Nc3cccc(Br)c3)cc2)cs1 | 33.4% (inactive)
CCCc1nc2c3ccccc3ccn2c1CC(C)(C)C | 1.92% (inactive)
COc1ccc(NC(=O)c2cc(-c3ccco3)nc3ccccc23)cc1S(=O)(=O)N1CCOCC1 | -12.4% (inactive)
CCCCn1nnnc1C(c1ccccc1)N1CCN(c2ccc(F)cc2)CC1 (stereo not given) | -4.58% (inactive)
CCSc1nc(-c2ccccc2)nc2c1CCCC2 | 5.75% (inactive)
CCOC(=O)c1ccccc1NC(=O)COC(=O)C(Cc1c[nH]c2ccccc12)NC(C)=O (stereo not given) | 2.05% (inactive)
O=[N+]([O-])c1ccccc1O[C@@H]1O[C@H](CO)[C@H](O)[C@H](O)[C@H]1O | 25.2% (inactive)
COc1ccc(/C=C2\N=C(SC)N(c3ccccc3OC)C2=O)cc1 | -8.08% [at 30.8 µM] (inactive)
COc1cc(/C=C2\C(=O)N(c3cccc(C(=O)O)c3)N=C2C)ccc1OCc1ccccc1 | 37.6% (inactive)
CCCCCCc1cc2cc(-c3nnc(-c4ccc(C)cc4)o3)c(=O)oc2cc1O | 8.79% (inactive)
COc1ccccc1N(CC(=O)Nc1ccc(Br)cc1F)S(=O)(=O)c1cccs1 | 9.86% (inactive)
COc1ccc(C(=O)N/N=C/c2ccc3cccc(OCc4ccccc4)c3n2)cc1 | -17.4% (inactive)
CC(C)NC(=O)c1sc(=S)n2c1[nH]c(=O)c1ccc(C(=O)NCCc3ccc(Cl)cc3)cc12 | -15.1% [at 30.8 µM] (inactive)
COCCN(C(=O)c1cc2c(s1)CCCCC2)c1c(N)n(Cc2ccccc2)c(=O)[nH]c1=O | -6.64% (inactive)
CCOc1ccc(-n2c(SCC(=O)Nc3ccc(F)cc3)nc3c([nH]c4ccccc43)c2=O)cc1 | 16.5% (inactive)
CCN(CC1COc2ccccc2O1)C(=O)CN1C(=O)NC(C)(c2ccc(C)cc2)C1=O (stereo not given) | -0.33% (inactive)
